HT1080NT lethal: kills 2HG-producing HT-1080-NT fibrosarcoma cells | hit rate 1.6% among 360,000 | Potency, µM (titrated, usually from 46.1 µM), without a hit: top-dose activity, negative = less viability, actives largely listed as cytotoxic | HT-1080-NT fibrosarcoma viability, CellTiter-Glo ATP luminescence, 48 h;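 further: NT is the 2HG producing partner of a matched IDH1 knockdown line; potency means the concentration at half of the fitted maximal effect; 0% = DMSO-treated cells and -100% = media-only wells without cells; nearly all actives have a fitted effect of over 55% in size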
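Fibrosarcoma NT cells, 750 per well in 5% FBS RPMI, were exposed to compound for 48 hours. Viability: CellTiter-Glo luminescence.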
HT1080 IDH1KD tx: HT-1080 IDH1 knockdown cell toxicity (counter line); HT-1080 IDH1 knockdown viability, ATP luminescence, 48 h; Potency, µM (doses to about 46.1 µM), for inactives: top-dose activity, negative = toxicity, hits mostly cytotoxic; hit rate 2% among 360,000;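 further: potency means the concentration at half of the fitted maximal effect; 0% = DMSO wells and -100% = cell-free medium wells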
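CellTiter-Glo luminescence after 48 h compound exposure at 37 degrees C of IDH1-knockdown HT-1080 cells in 5% FBS RPMI. %Activity scaled between DMSO wells and cell-free media wells, with curves fitted and assigned curve classes.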
IL1B secr inh: inflammasome signaling inhibition, IL-1 beta readout; THP-1 LPS/ATP IL-1B secretion, AlphaLISA, 16 h; stronger effect = lower value; activity change, % at 57.5 µM; hit rate 4.7% among 360,000; AID 743279; in the data active means activity change below about -50%; inconclusive means mostly about -30% to -49%
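Secreted IL-1B measured by AlphaLISA bead assay after 16 h compound exposure of THP-1 cells; compounds (final up to 57.5 uM) added 1 h before LPS (250 ng/mL) and ATP (1.25 mM) stimulation; lower signal means less secretion.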
TDP1 cell CPT: DT40-hTDP1 cell growth loss with CPT; hit rate 12% among 420,000; Potency, µM (top dose mostly 46.2 µM), inactives show top-dose activity change, negative = growth inhibition, actives largely listed as inhibitors; AID 686979; chicken DT40 Tdp1-/-;hTDP1 cells + 20 nM CPT, ATP luminescence, 48 h; further: potency means the concentration at half of the fitted maximal effect; nearly all actives have a fitted effect of over 55% in size
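Chicken DT40 Tdp1-/- cells complemented with human TDP1, 400 cells/well, exposed to compounds plus 20 nM camptothecin for at least 48 h at 37 C; viability read as ATP content by CellTiter-Glo luminescence.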
DT40 TDP1 no CPT: qHTS for Inhibitors of human tyrosyl-DNA phosphodiesterase 1 (TDP1): qHTS in cells in absence of CPT. DT40 Tdp1-/- hTDP1 cells, no CPT, ATP luminescence, 48 h. Potency, µM (doses to about 46.2 µM), for inactives: at the highest dose activity change, negative = growth inhibition, most hits filed as inhibitors. hit rate 15% among 420,000. AID 686978, 2013; further: potency means the concentration at half of the fitted maximal effect; nearly all actives have a fitted effect of over 55% in size
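No-CPT arm: Tdp1-/-;hTDP1 DT40 cells (400/well) plus compounds, incubated ≥48 hr at 37 °C. Readout CellTiter-Glo luminescence.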
Starred values were filed as active, the others as inactive; u = inconclusive; x = no result shown; [ ] = another dose, or the depositor's remark. Rows were chosen to be rich in hits. Some 19% of all compounds tested hit in one or more screens of this group. Unless noted, the call rests on the fitted dose curve; in most records, active means well fitted curve in the direction sought with a large enough effect; inconclusive means small, poorly fitted or top-dose-only effect, or another doubt; inactive means no such curve, though single readings can be large; an effect the other way counts as inactive or inconclusive. Unless noted, on the % scale 0 is the no-effect control and ±100 the full control effect.

SMILES | HT1080NT lethal | HT1080 IDH1KD tx | IL1B secr inh | TDP1 cell CPT | DT40 TDP1 no CPT
Cc1ccc(-c2noc(CC(=O)c3ccc([N+](=O)[O-])cc3)n2)cc1 | 0% | 0% | 4 | u | u
CC(C)CC(=O)N1C/C=C\C[C@@H](c2ccc(Cl)cc2)N(Cc2ccc(Cl)cc2)C(=O)[C@@H]1Cc1ccccc1 | x | x | x | 10µM* | 13µM*
O=S1(=O)[C@H]2C[C@H](CO)O[C@@]2(CO)CN1Cc1ccc(-c2cccc(Cl)c2)cc1 | -4% | -3% | -6 | 21µM* | u
Cc1ccc(SCCN2CCN(CCc3ccccc3)CCC2=O)cc1 | -1% | -1% | -1 | 16µM* | 16µM*
NCc1nc2cccnc2n1Cc1ccccc1Cl | x | x | x | -2% | -1%
CCCc1nc(SCC(=O)N2CCC(Cc3ccccc3)CC2)c2c(=O)n(C)c(=O)n(C)c2n1 | 6% | 15% | 16 | 21µM* | 16µM*
COc1ccc(N=CC2=C(O)CC(c3ccccc3)CC2=O)c(OC)c1 (stereo not drawn) | u | u | 4 | 18µM* | 15µM*
Cc1ccc(-c2nnc3cccc(Cl)n23)cc1 | 10% | 15% | 6 | 0% | -19%
CS(=O)(=O)c1nc(S(=O)(=O)c2ccc(Cl)cc2)c(N2CCN(CCO)CC2)s1 | 4% | -1% | -68* | u | 6%
Cc1ccccc1NC(=O)c1sc2nc3c(c(-c4ccco4)c2c1N)CCCC3 | -14% | -3% | u | 16µM* | u
COc1ccc(CN2CCC[C@]3(N[C@H](c4ccc(OC)cc4)[C@@H]4C(=O)N(Cc5ccccc5)C(=O)[C@@H]43)C2=O)cc1 | -7% | 1% | -7 | 21µM* | 16µM*
OC(Cc1ccccc1)c1ncc(-c2ccc3ccccc3c2)[nH]1 (stereo not drawn) | u | 18µM* | 21 | u | 23µM*
CCOC(=O)CCCCC(=O)c1[nH]c(=O)[nH]c1C[n+]1ccc(C)cc1 | 13% | 12% | u | 8% | 11%
O=C(O)CN(CC(=O)O)CC(=O)O | 0% | 5% | -13 | 1% | -4%
CNC(=O)c1ccc(Nc2nnc(-c3ccc(O)cc3)c3ccccc23)cc1 | 17% | 14% | -8 | -22% | u
CN(Cc1nc2ccccc2n1C)S(=O)(=O)c1ccc(Cl)cc1 | -4% | -2% | -18 | u | 26µM*
O=C1CCC/C=C\C[C@@H](CC(=O)N(CCO)Cc2ccccc2)C(=O)N[C@H](c2ccccc2)CO1 | 7% | 11% | -6 | -2% | -28%
Cc1csc(=O)n1CC(=O)OCC(=O)c1c(N)n(CC(C)C)c(=O)n(C)c1=O | -11% | -2% | 12 | u | 23µM*
S=C(NCCc1ccccc1)N/N=C/c1c(Cl)cccc1Cl | -8% | -11% | 12 | u | 16µM*
COc1ccc(-c2cc(C(F)(F)F)nc(S(C)(=O)=O)n2)cc1 | 18µM* | u | -102* | 2.6µM* | 3.3µM*
CCCNC(=O)c1cc(C2CCCCN2C(=O)c2ccc3c(c2)CCO3)on1 (stereo not drawn) | 19% | 3% | 9 | -12% | -24%
CCOC(=O)c1nnn(CC(=O)N2N=C(c3ccccc3)CC2c2ccccc2)c1C(=O)OCC (stereo not drawn) | -9% | -19% | 21 | u | 18µM*
CN(CCO)C(=O)c1cn(C2CCCN(Cc3cc4ccccc4s3)C2)nn1 (stereo not drawn) | x | x | x | -19% | -25%
O=C(Nc1ccccc1Cl)C1CCN(c2nc3ccccc3[nH]2)CC1 | x | x | x | -10% | -29%
O=C(NCCCn1ccnc1)c1cc(-c2ccc3c(c2)OCO3)on1 | -27% | -17% | -7 | -27% | -20%
SMILES | HT1080NT lethal | HT1080 IDH1KD tx | IL1B secr inh | TDP1 cell CPT | DT40 TDP1 no CPT
O=C(COC(=O)c1cc(-c2cccs2)nc2ccccc12)c1ccc(Br)cc1 | x | x | x | -17% | u
CCOC(=O)c1ccc(NC(=O)CSc2nccn2C)cc1 | 17% | 1% | -15 | u | u
Cc1cnc(N2C(=O)c3ccc([N+](=O)[O-])cc3C2=O)s1 | 17% | 12% | u | 5% | -1%
O=C(Nc1nnc(-c2cc(Cl)ccc2Cl)o1)c1ccc2c(c1)OCCO2 | x | x | x | u | 16µM*
COc1ccc2[nH]cc(CCNc3cc(-c4cccnc4)ncn3)c2c1 | x | x | x | u | -25%
Oc1ccc(/C=N/Nc2nc(N3CCCCCC3)nc(N3CCCCCC3)n2)c(O)c1 | u | u | -99* | u | u
CC(C)Cn1c(N)c(C(=O)COC(=O)c2cc(-c3ccccc3)nc3ccccc23)c(=O)n(C)c1=O | 10% | 17% | 9 | 21µM* | 16µM*
CCOC(=O)CN=C/C(C(=O)Nc1nccs1)=C(/C)O | 19% | 14% | 4 | -4% | -22%
NCCCCCC(=O)N/N=C/c1coc2ccccc2c1=O | 4% | 2% | -1 | 6% | -13%
COc1ccc(C2=NN(C(=O)c3ccc(Cl)c([N+](=O)[O-])c3)C(c3ccccc3)C2)cc1 (stereo not drawn) | u | u | -14 | u | u
CCn1cc(C(=O)NCc2ccccn2)c(=O)c2cc(F)c(N3CCN(C)CC3)cc21 | 6% | 5% | 2 | 0% | -6%
COc1ccc2cc(CNCc3ccccc3C(F)(F)F)c(N3CCCC(CO)C3)nc2c1 (stereo not drawn) | x | x | x | -12%[9.04 µM] | -29%
O=[N+]([O-])c1cc(-c2ncccn2)c([N+](=O)[O-])s1 | 16µM* | 21µM* | -86* | 2.3µM* | 2.9µM*
O=[N+]([O-])c1ccc(NN=C(C2CC2)C2CC2)c([N+](=O)[O-])c1 | -9% | -21% | -23 | -29% | u
N#CCCn1c(=O)c(-c2ccc(Cl)cc2)nc2cnc(Oc3cccc(Cl)c3)nc21 | x | x | x | 15% | -9%
O=C(Nc1ccc(-c2cc(C(F)(F)F)nn2-c2ccccc2)cc1)c1cccc(F)c1 | x | x | x | u | 5.2µM*
Cc1nn(-c2nc3ccccc3[nH]2)c(N)c1-c1ccccc1 | u | u | -20 | u | 16µM*
CCOc1ccc(C(=O)NC(=S)Nc2ccc(N3CCCCC3)cc2)cc1[N+](=O)[O-] | 2% | 1% | 9 | 12µM* | u
O=C(OC1CCCCC1)c1ccc(NC(=O)C2CCCCC2)cc1 | u | u | -25 | u | 21µM*
COc1ccc(S(=O)(=O)N(C(C)=O)c2ccc(OC(C)=O)c3ccccc23)cc1[N+](=O)[O-] | 21µM* | u | 124 | 3.3µM* | 3.7µM*
Cc1ccc2c(C)c(C(=O)N3CCC(C(N)=O)(N4CCCCC4)CC3)oc2c1C | -7% | -22% | -9 | u | 21µM*
Cc1ccc(S(=O)(=O)N2CCCC(C(=O)NCCC(C)C)C2)cc1 (stereo not drawn) | -8% | -18% | 24 | 1% | -30%
